The source made the active and inactive calls.

Consider nine molecules from PubChem BioAssay.

Assay [1] in a line: binders of probe aFSTL3 on microarray, primary screen, stem cell growth factor project, biochemical, small-molecule microarray, fluorescence 635/667 (AID 1064).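 Further: measures binding of the biotinylated anti-FSTL3 antibody to printed compounds.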 To be noted: higher = more signal.
A short description of assay [2]: binders from COS7 lysate, DM2A8 probe, primary screen, torsin A project, cell lysate, small-molecule microarray, fluorescence 635/667 (AID 1065). To be noted: higher = more signal, COS7 lysate expressing mutant human TOR1A.
Assay [3] is described as follows: binders of probe aFGF2 on microarray, primary screen, stem cell growth factor project, biochemical, small-molecule microarray, fluorescence 635/667 (AID 1067).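 Further: measures binding of biotinylated aFGF2 protein to printed compounds on slides; z-score merges feature fluorescence and signal-to-noise across triplicate slides.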 To be noted: higher = more signal.
Assay [4] can be described thus: binders of probe aFGF10 on microarray, primary screen, stem cell growth factor project, biochemical, small-molecule microarray, fluorescence 635/667 (AID 1071).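 Further: score merges 667 nm spot intensity and signal to noise from triplicate slides.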 The conditions noted are these: higher = more signal.
The target of assay [5] is Neurogenic locus notch homolog protein 2 (Homo sapiens) (UniProt Q04721). Put plainly: Notch2 binders on small-molecule microarrays, primary screen, biochemical, small-molecule microarray, 635 nm fluorescence, stem cell growth factors (AID 1073). The conditions noted are these: Notch2 binding, higher = more signal.
Chain of Neurogenic locus notch homolog protein 2 (Homo sapiens) (Q04721 whole entry, looked up, canonical isoform): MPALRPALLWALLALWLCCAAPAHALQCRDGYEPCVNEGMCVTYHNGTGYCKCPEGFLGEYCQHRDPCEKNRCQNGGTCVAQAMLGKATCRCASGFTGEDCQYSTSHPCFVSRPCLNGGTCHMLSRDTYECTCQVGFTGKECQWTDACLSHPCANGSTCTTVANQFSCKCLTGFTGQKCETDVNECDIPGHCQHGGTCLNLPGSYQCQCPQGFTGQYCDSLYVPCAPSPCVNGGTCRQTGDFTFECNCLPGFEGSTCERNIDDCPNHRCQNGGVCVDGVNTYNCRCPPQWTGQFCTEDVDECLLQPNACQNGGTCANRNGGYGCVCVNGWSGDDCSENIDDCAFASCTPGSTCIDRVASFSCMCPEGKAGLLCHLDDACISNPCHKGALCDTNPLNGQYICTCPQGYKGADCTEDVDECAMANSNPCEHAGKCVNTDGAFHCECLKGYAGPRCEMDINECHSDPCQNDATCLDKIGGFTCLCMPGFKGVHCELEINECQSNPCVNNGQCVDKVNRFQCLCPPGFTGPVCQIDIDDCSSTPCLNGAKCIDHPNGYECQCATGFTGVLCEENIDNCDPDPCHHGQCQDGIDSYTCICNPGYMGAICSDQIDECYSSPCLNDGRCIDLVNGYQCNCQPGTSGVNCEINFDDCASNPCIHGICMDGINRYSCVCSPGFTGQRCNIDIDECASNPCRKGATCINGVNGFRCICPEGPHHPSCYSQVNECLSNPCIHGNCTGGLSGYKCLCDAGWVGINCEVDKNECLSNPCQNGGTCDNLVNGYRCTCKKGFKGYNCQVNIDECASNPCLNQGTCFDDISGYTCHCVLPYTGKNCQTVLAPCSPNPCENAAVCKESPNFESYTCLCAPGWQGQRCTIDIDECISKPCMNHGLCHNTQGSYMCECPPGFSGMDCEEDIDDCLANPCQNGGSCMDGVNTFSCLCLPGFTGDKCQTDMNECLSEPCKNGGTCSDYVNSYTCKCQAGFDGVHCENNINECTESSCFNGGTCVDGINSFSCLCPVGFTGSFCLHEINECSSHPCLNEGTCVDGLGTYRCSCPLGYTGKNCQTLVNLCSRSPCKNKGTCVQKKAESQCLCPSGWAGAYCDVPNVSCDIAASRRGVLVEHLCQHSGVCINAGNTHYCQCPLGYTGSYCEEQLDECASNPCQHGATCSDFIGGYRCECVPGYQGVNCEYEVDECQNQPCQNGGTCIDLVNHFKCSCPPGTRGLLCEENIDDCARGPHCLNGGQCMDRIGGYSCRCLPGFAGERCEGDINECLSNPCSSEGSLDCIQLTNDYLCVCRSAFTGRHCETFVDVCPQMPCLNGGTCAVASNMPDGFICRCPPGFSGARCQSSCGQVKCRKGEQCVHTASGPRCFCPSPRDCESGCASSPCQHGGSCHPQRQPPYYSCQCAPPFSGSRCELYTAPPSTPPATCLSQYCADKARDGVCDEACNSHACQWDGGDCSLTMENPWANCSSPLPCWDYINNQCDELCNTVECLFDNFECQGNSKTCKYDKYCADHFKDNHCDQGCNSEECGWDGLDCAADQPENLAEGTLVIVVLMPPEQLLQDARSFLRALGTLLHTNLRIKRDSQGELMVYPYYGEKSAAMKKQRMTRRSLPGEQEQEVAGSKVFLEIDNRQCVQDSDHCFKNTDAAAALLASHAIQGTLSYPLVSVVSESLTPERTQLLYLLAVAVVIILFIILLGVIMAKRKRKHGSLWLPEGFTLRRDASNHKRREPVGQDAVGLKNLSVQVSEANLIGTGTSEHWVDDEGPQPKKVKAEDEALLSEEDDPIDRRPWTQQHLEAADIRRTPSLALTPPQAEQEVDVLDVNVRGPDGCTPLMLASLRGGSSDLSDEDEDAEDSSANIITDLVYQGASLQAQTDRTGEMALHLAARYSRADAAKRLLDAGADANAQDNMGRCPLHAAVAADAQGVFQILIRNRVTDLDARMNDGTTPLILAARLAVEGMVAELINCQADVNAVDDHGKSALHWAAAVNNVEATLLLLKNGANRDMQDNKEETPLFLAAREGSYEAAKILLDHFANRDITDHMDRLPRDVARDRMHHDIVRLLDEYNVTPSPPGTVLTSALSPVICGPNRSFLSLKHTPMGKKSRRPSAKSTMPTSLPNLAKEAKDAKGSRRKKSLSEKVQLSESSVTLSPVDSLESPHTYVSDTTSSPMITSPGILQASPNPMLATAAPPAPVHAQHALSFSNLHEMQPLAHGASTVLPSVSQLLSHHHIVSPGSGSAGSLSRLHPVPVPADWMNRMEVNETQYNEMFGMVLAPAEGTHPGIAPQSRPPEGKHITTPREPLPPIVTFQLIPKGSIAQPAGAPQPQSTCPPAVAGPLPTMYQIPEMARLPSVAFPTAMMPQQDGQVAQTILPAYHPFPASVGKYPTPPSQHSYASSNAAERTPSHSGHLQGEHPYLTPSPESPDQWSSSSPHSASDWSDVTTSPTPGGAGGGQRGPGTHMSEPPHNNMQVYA
Assay [6] addresses Pro-neuregulin-1, membrane-bound isoform (Homo sapiens) (UniProt Q02297). Put plainly: NRG1 binders on small-molecule microarrays, primary screen, psychiatric disease protein project, biochemical, small-molecule microarray, fluorescence 635/667 (AID 1075).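 Further: score combines 667 nm spot fluorescence with signal to noise.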 The conditions noted are these: NRG1 binding, 635 nm fluorescence, higher = more signal.
For assay [7], the system named is Neuregulin-1 EGF-like domain. Kind of assay: binders of neuregulin-1 EGF-like domain, primary screen, biochemical, small-molecule microarray, 635 nm fluorescence (AID 1081).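 Further: binding of the protein to compounds printed on small-molecule microarray slides.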 The conditions noted are these: small-molecule microarray binding, higher = more signal.
Assay [8] in a line: FRG1 promoter luciferase signal modulators, primary screen, FRG1 inhibition for FSHD, cell-based, C2C12 myotubes, firefly/Renilla luciferase, luminescence (AID 1084). The conditions noted are these: higher = more signal, called active from +8 up or from −8 down.
Assay [9] is described as follows: binders of probe aFST on microarray, primary screen, stem cell growth factor project, biochemical, small-molecule microarray, fluorescence 635/667 (AID 1086).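 Further: score merges 667 nm fluorescence with signal-to-noise of each printed compound spot.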 The conditions noted are these: higher = more signal.
Assay [10] can be described thus: binders of probe aHhip on microarray, primary screen, stem cell growth factor project, biochemical, small-molecule microarray, fluorescence 635/667 (AID 1087).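 Further: score merges spot fluorescence at 667nm with spot signal to noise ratio.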 To be noted: higher = more signal.
Assay [11] has as its system PRMT1 (protein arginine N-methyltransferase 1). Put plainly: PRMT1 binders on small-molecule microarrays, primary screen, biochemical, small-molecule microarray, 635 nm fluorescence (AID 1088).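 Further: binding of Prmt1 protein to compounds spotted on small-molecule microarray slides.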 The conditions noted are these: small-molecule microarray binding, higher = more signal.
A short description of assay [12]: yeast growth modulation, basal conditions, primary screen, YJM789 clinical isolate, OD600, 24 h (AID 1089).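 Further: growth of clinical yeast isolate S. cerevisiae YJM 789 seeded 1000 cells per well; test concentration not given here.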 To be noted: S. cerevisiae YJM789 growth, higher = more signal, called active from +8 up or from −8 down.
A short description of assay [13]: fission yeast growth modulation, primary screen, strain 972, OD600, 24 h, no modulator (AID 1090).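 Further: basal condition with compound alone and no growth modifier present; test concentration not given here.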 To be noted: S. pombe 972 growth, higher = more signal, called active from +8 up or from −8 down.
Assay [14] can be described thus: S. cerevisiae growth modulation with rapamycin, primary screen, strain BY4716, OD600, 96 h (AID 1091). Further: test concentration not given here. To be noted: higher = more signal, called active from +8 up or from −8 down.
Assay [15] deals with Torsin-1A-interacting protein 2 (Homo sapiens) (UniProt Q8NFQ8). Kind of assay: LULL1 binders on small-molecule microarray, primary screen, cell lysate, human LULL1 lysate, 635/667 nm fluorescence (AID 1092).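 Further: probe is lysate of COS7 cells overexpressing human LULL1; score merges per-feature 667 nm fluorescence with signal-to-noise.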 To be noted: hLULL1 lysate binding, 635 nm fluorescence, higher = more signal.
Chain of Torsin-1A-interacting protein 2 (Homo sapiens) (Q8NFQ8 whole entry, looked up): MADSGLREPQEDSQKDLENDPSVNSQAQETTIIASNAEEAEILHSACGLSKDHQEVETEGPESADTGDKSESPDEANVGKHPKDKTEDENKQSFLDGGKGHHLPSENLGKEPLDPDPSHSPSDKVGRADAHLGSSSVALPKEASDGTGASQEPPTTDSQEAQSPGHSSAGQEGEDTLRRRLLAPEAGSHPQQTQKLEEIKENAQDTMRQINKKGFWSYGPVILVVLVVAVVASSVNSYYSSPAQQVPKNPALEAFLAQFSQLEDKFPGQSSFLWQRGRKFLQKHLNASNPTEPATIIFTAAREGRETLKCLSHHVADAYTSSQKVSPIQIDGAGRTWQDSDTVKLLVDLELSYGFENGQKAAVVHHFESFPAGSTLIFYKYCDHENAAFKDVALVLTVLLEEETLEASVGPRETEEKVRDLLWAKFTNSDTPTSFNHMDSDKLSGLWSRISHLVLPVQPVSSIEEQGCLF
Assay [16] is described as follows: E. coli growth modulation, two-sided OD650, primary screen, E. coli filamentation project, strain DRC41, 24 h (AID 1093).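 Further: MC1000 strain lacking acrAB efflux and sulA so SOS filamentation is blocked; test concentration not given here.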 To be noted: OD650, 24 h, higher = more signal, called active from +8 up or from −8 down.
Assay [17] is described as follows: small-molecule microarray binders of probe aLefty2, primary screen, biochemical, biotinylated probe, 635/667 nm fluorescence (AID 1094).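 Further: score merges spot fluorescence near 667 nm with spot signal-to-noise ratio.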 To be noted: higher = more signal.
The subject of assay [18] is Noggin (protein binding on small-molecule microarray). Kind of assay: Noggin binders on small-molecule microarray, primary screen, biochemical, 635/667 nm fluorescence (AID 1095).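 Further: score merges 667 nm feature fluorescence with signal to noise over triplicate slides.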 To be noted: 635 nm fluorescence, higher = more signal.
Assay [19] has as its target Neurogenic locus notch homolog protein 3 (Homo sapiens) (UniProt Q9UM47). Put plainly: NOTCH3 binders on small-molecule microarray, primary screen, biochemical, 635/667 nm fluorescence (AID 1096). To be noted: NOTCH3 binding, 635 nm fluorescence, higher = more signal.
A short description of assay [20]: small-molecule microarray binders of probe aEGFR, primary screen, biochemical, biotinylated probe, 635/667 nm fluorescence (AID 1097).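 Further: probe is a biotinylated anti-EGFR antibody binding compounds printed on slides; score combines fluorescence near 667 nm and signal to noise of each spot.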 The conditions noted are these: higher = more signal.

Chain of Pro-neuregulin-1, membrane-bound isoform (Homo sapiens) (Q02297 whole entry, looked up, the tested form may be a part, canonical isoform): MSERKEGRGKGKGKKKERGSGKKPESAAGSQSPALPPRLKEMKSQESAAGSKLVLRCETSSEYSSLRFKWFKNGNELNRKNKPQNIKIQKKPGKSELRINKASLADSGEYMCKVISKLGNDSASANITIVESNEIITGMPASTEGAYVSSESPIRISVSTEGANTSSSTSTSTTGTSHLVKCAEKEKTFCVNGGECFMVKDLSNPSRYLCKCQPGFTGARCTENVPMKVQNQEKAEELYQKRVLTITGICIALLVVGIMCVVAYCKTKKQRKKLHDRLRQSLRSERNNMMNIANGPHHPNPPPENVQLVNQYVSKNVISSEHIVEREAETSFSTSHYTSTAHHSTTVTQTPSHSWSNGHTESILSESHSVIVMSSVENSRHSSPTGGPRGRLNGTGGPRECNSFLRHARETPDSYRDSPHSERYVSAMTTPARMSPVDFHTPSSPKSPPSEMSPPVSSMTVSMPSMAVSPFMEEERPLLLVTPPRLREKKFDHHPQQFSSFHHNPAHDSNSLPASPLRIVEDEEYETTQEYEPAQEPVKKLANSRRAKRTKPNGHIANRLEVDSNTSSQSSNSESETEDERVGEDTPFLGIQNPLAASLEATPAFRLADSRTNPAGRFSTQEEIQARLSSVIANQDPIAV

For `COC(=O)[C@@]1(Cc2ccc(OC)cc2)[C@H]2c3cc(C(=O)N4CCCC4)n(Cc4ccc(O)c(OC)c4)c3C[C@H]2CN1C(=O)c1ccccc1`, the composite z-score in assay [1] was 1.41; in assay [2], 1.14; in assay [3], 0.694; in assay [4], 0.777; in assay [5], 1.1; in assay [6], 1.83. Further, the composite z-score is 1.1 in [7]; 2.28 in [9]; 2.44 in assay [10]; -0.356 in [11]; 3.39 in assay [15]; 0.531 in [17]. Moreover, the results for the composite z-score in [18], in assay [19] and in assay [20] were -0.194, 0.6 and 0.805, respectively. Also, the z-score in assay [8] was 0.665 (inactive); in assay [12], 0.972 (inactive); in [13], 1.19 (inactive); in [14] it was 1.18 (inactive); in assay [16], -0.456 (inactive).

Consider `COC(=O)[C@@]1(CCS(=O)(=O)c2ccccc2)N=C(c2ccc(OCCCO)cc2)O[C@H]1c1ccccc1CN=[N+]=[N-]`, for which the composite z-score was 0.959 in assay [1]; 0.38 in [2]; -0.0533 in assay [3]; -0.303 in assay [4]; 0.914 in assay [5]; 0.975 in assay [6]. Further, the composite z-score is 1.23 in assay [7]; 0.883 in [9]; -0.0634 in [10]; 1.38 in assay [11]; 3.01 in assay [15]; 0.0054 in [17]. The composite z-score in [18] came to 0.338; in assay [19], 1; in assay [20], 0.127. The z-score in [8] was -3.26 (inactive); in assay [12] it was 0.265 (inactive); in assay [13], 1.18 (inactive); in [14], 34.4 (active); in assay [16], 0.706 (inactive).

On to `CCOC(=O)C1=CC[C@@H](c2ccccc2)N(S(=O)(=O)c2ccc(C)cc2)[C@H]1c1ccccc1C`, for which the composite z-score is 0.158 in assay [1]; -0.0515 in assay [2]; -0.0895 in assay [3]; 0.49 in [4]; 1.47 in assay [5]; 0.393 in [6]. Besides, the composite z-score stood at 0.714 in assay [7]; 0.789 in [9]; 0.115 in assay [10]; 0.473 in [11]; 1.97 in assay [15]; 0.066 in assay [17]. Further, the composite z-score was 0.72 in assay [18], 0.913 in [19] and -0.0675 in assay [20]. The z-score in [8] is -3.47 (inactive); in [12] it was -0.602 (inactive); in [13], 0.903 (inactive); in assay [14], -0.3 (inactive); in [16], -0.3 (inactive).

For `COc1ccc([C@H]2OC[C@@H]3C[C@@H](Cc4ccccc4)C(=O)N32)cc1`, the composite z-score in assay [1] was -0.446; in assay [2], 0.466; in [3], 0.0216; in assay [4] it was 0.526; in assay [5], 0.426; in assay [6], -0.103. The composite z-score in assay [7] was 1.11; in assay [9], 0.357; in [10] it was 0.115; in [11] it was 0.758; in assay [15] it was 0.0239; in assay [17] it was -0.103. The composite z-score in assay [18] was 0.892; in assay [19], 0.75; in assay [20] it was -0.0299. Also, the z-score was -3.02 (inactive) in assay [8]; -2.03 (inactive) in assay [12]; -3.18 (inactive) in assay [13]; 4.07 (inactive) in [14]; -0.468 (inactive) in assay [16].

Regarding `COc1ccc(C#Cc2ccc3c(c2)[C@]2(C(=O)N3)[C@H](C(=O)Nc3nc4ccccc4s3)[C@H]3C(=O)O[C@H](c4ccccc4)[C@H](c4ccccc4)N3[C@@H]2c2ccc(O)cc2)cc1`, the composite z-score in assay [1] is -0.433; in [2] it was 0.923; in [3] it was 0.0956; in assay [4], 1.13; in assay [5], 1.29; in assay [6], 1.38. Besides, the composite z-score in [7] was 1.34; in assay [9] it was 1.36; in [10], -0.511; in [11], 1.55; in [15] it was 3.26; in assay [17], -0.0353. Also, the composite z-score in assay [18] was 1.82; in [19], 1.02; in assay [20], 0.398. Further, the z-score was 1.46 (inactive) in assay [8]; 2.2 (inactive) in assay [12]; 0.98 (inactive) in assay [13]; 0.172 (inactive) in assay [14]; 0.943 (inactive) in [16].

As for `C=C(COC)C(=O)CC[C@@H](OC(C)=O)c1ccc(CO)o1`, the composite z-score in assay [1] was -0.263; in assay [2], 0.0091; in assay [3], -0.147; in assay [4], 0.764; in assay [5], -0.102; in assay [6] it was -0.0949. In addition, the composite z-score in assay [7] is 0.611; in assay [9] it was 0.316; in assay [10], 0.142; in assay [11] it was 1.43; in assay [15], -0.0809; in assay [17] it was -0.117. Further, the composite z-score in [18] was 1.11; in assay [19], 0.612; in [20] it was -0.0463. The z-score in assay [8] is 0.632 (inactive); in [12] it was -1.22 (inactive); in assay [13], -0.198 (inactive); in assay [14] it was -0.22 (inactive); in assay [16], 0.433 (inactive).

With `C=C[C@@H](COC(=O)OC(C)(C)C)N(Cc1ccc(OC)cc1)S(=O)(=O)c1ccc(Br)cc1`, the composite z-score in [1] was -0.492; in assay [2], 0.544; in assay [3], -0.0598; in assay [4], 0.0626; in assay [5] it was 0.779; in [6], 0.142. Besides, the composite z-score in assay [7] is 0.8; in assay [9] it was 0.481; in assay [10], 0.0505; in assay [11] it was 0.345; in assay [15], 0.269; in assay [17], 0.047. The composite z-score in [18] is 1.07; in assay [19], 1.12; in assay [20], -0.0088. The z-score is -2.35 (inactive) in assay [8]; -0.374 (inactive) in assay [12]; -0.521 (inactive) in assay [13]; -0.555 (inactive) in assay [14]; -0.701 (inactive) in assay [16].

For `COC(=O)[C@@]1(Cc2ccc(F)cc2)[C@H]2c3cc(C(=O)N(C)C)n(Cc4cc(F)c(F)c(F)c4)c3C[C@H]2CN1C(=O)c1ccccc1`, the composite z-score in [1] was 0.293; in [2] it was -0.528; in assay [3] it was 0.261; in assay [4], 0.593; in [5], 1.77; in [6], 1.61. The composite z-score in assay [7] was 0.971; in assay [9], 1.88; in assay [10] it was 0.142; in assay [11], -0.0972; in assay [15], 3.07; in assay [17], 0.376. Besides, the composite z-score in assay [18] is -0.592; in [19] it was 1.03; in assay [20], 0.487. The z-score in assay [8] is 0.621 (inactive); in [12], 0.0065 (inactive); in assay [13], 1.72 (inactive); in assay [14] it was 2.54 (inactive); in assay [16], -0.535 (inactive).

As for `CO[C@H]1O[C@H](CO)[C@@H](OC(=O)Nc2ccc(C(F)(F)F)cc2)[C@H](OC(=O)Nc2ccc3c(c2)OCO3)[C@@H]1OC(=O)Nc1ccc2c(c1)OCO2`, the composite z-score is -0.139 in assay [1]; 1.62 in assay [2]; 0.0666 in assay [3]; 1.22 in assay [4]; 1.51 in assay [5]; 1.76 in assay [6]. Moreover, the composite z-score in assay [7] was 1.29; in [9], -0.0167; in assay [10] it was 0.124; in [11] it was 1.54; in assay [15], 3.11; in assay [17] it was -0.0021. Moreover, the figures for the composite z-score in assay [18], in assay [19] and in [20] were 0.476, 1.08 and 0.0869, respectively. The z-score in assay [8] was 3.93 (inactive); in assay [12], 2.76 (inactive); in assay [13], 0.942 (inactive); in [14], 10 (active); in assay [16], 2.24 (inactive).
